In PubChem BioAssay (Tox21):
Where “and” joins values, the source holds several entries; their conditions need not be identical. Equal entries are not always repeated. Inconclusive results are not listed. Calls of active or inactive are those of the source. Unless noted, the call rests on the fitted dose curve; in most records, active means well fitted curve in the direction sought with a large enough effect in the repeat runs; inconclusive means weak or mixed curves; inactive means no such curve, though single readings can be large; an effect the other way counts as inactive or inconclusive.

Experiments:
[1] = qHTS assay to identify small molecule agonists of the RXR signaling pathway - cell viability counter screen (AID 1159529); further: nearly all actives have a fitted effect of over 50% in size; further: potency means the concentration at half of the fitted maximal effect
Outline: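 Luminescence from CellTiter-Glo (30 min, RT) measured viability in the same wells as the beta-lactamase reporter readout. Cells: GeneBLAzer RXR-alpha HEK 293T, 2% charcoal-stripped FBS. Compound exposure 16 hr, 37 C.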

[2] = qHTS assay to identify small molecule antagonists of the retinoid acid receptor (RAR) signaling pathway - cell viability counter screen (AID 1159551); further: nearly all actives have a fitted effect of over 35% in size
Outline: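 C3RL4 cells were seeded overnight at 37 C, then treated with compounds plus 1 uM (final) retinol for 6 h at 37 C. Viability was read as ATP by CellTiter-Glo luminescence after 30 min at room temperature.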

[3] = qHTS assay to identify small molecule antagonists of the retinoic acid receptor (RAR) signaling pathway (AID 1159552; further: nearly all actives have a fitted effect of over 50% in size; further: potency means the concentration at half of the fitted maximal effect)
Outline: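 Luminescence from a RARE luciferase reporter in C3RL4 cells served as read-out. Cells received compounds together with 1 uM final retinol and incubated 6 hr at 37 C before detection reagent was added for 30 min at room temperature.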

[4] = qHTS assay to identify small molecule agonists of the retinoic acid receptor (RAR) signaling pathway (AID 1159553)
Outline: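 C3RL4 cells carrying a RARE luciferase reporter were plated overnight at 37 C, then exposed to compounds in DMSO for 6 hr at 37 C and 5% CO2. Luminescence was read 30 min after luciferase reagent addition at room temperature.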

[5] = qHTS assay to identify small molecule antagonists of the estrogen related receptor (ERR) signaling pathway - cell viability counter screen (AID 1224818);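 further: series mostly up to about 46 µM; viability measured after 17.5 h of compound exposure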
Outline: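 ERR reporter cells plated 6 h at 37 C/5% CO2, then compounds in DMSO pin-transferred and incubated 17.5 h at 37 C. Viability read as CellTiter-Fluor fluorescence after 30 min at 37 C.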

[6] = qHTS assay to identify small molecule agonists of the estrogen related receptor (ERR) signaling pathway (AID 1224820)
Outline: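 Cells: ERR line from NTP, 2,000/well. Pre-incubation 6 h, 37 C/5% CO2. Compound (DMSO) pin transfer, 18 h 37 C. One-Glo, 30 min RT, luminescence.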

[7] = qHTS assay to identify small molecule antagonists of the estrogen related receptor signaling pathway with the pleiotropic PPARgamma coactivator (PGC) cell viability counter screen (AID 1224822; further: series mostly up to about 46 µM)
Outline: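 PGC/ERR cells were seeded at 2,000 cells/well, rested 6 h at 37 C/5% CO2, then given compounds in DMSO by pin tool and incubated 17.5 h at 37 C. Viability came from CellTiter-Fluor fluorescence after 30 min.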

[8] = qHTS assay to identify small molecule agonists of the estrogen related receptor signaling pathway with the pleiotropic PPARgamma coactivator (PGC) (AID 1224823)
Outline: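 Steps: plate PGC/ERR cells at 2,000 cells/well; incubate 6 h, 37 C/5% CO2; pin-transfer compounds (DMSO); incubate 18 h, 37 C; add One-Glo; 30 min RT; read luminescence.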

[9] = qHTS assay to identify small molecule antagonists of the estrogen related receptor (ERR) signaling pathway from Tox21 library - cell viability counter screen (AID 1224834); further: nearly all actives have a fitted effect of over 30% in size; further: potency means the concentration at half of the fitted maximal effect
Outline: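 ERR reporter cells were plated 6 h before compound addition, then exposed to test compounds in DMSO for 17.5 h at 37 C. Viability was read as CellTiter-Fluor fluorescence after a 30-minute incubation at 37 C.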

[10] = target: Luciferin 4-monooxygenase (Photinus pyralis) (UniProt P08659); experiment: qHTS assay to identify small molecule inhibitors of firefly luciferase (AID 1224835); further: series mostly up to about 120 µM; nearly all actives have a fitted effect of over 25% in size
Outline: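 Quantitative HTS format; KM concentrations of both substrates. Purified P. pyralis FLuc activity quantified from luminescence images.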

[11] = qHTS assay to identify small molecule agonists of the constitutive androstane receptor (CAR) signaling pathway - cell viability counter screen (AID 1224836); further: series mostly up to about 92 µM; nearly all actives have a fitted effect of over 45% in size
Outline: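 Viability read-out: CellTiter-Fluor fluorescence after 23 h compound exposure at 37 C/5% CO2 in double-stable HepG2-CYP2B6-hCAR cells, with PK11195 present at 0.75 uM final; compounds tested in 15-point titration.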

[12] = qHTS assay to identify small molecule antagonists of the constitutive androstane receptor (CAR) signaling pathway - cell viability counter screen (AID 1224837); further: series mostly up to about 92 µM; nearly all actives have a fitted effect of over 45% in size
Outline: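 HepG2 cells stably expressing hCAR and a CYP2B6-2.2kb reporter were plated and pre-incubated 4 hr at 37 C/5% CO2, then given compounds at 15 concentrations plus 50 nM CITCO (final). After 23 hr, viability was read by CellTiter-Fluor fluorescence.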

[13] = target: Nuclear receptor subfamily 1 group I member 3 (Homo sapiens) (UniProt Q14994); experiment: qHTS assay to identify small molecule antagonists of the constitutive androstane receptor (CAR) signaling pathway (AID 1224838); further: nearly all actives have a fitted effect of over 40% in size; further: potency means the concentration at half of the fitted maximal effect
Outline: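 HepG2 cells stably co-transfected with hCAR and a CYP2B6-2.2kb luciferase reporter were seeded 4 h before compound addition at 15 concentrations. Cells were stimulated with 50 nM CITCO (final) for 24 h at 37 C; luciferase luminescence was then read.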

[14] = target: Nuclear receptor subfamily 1 group I member 3 (Homo sapiens) (UniProt Q14994); experiment: qHTS assay to identify small molecule agonists of the constitutive androstane receptor (CAR) signaling pathway (AID 1224839); further: nearly all actives have a fitted effect of over 15% in size; further: potency means the concentration at half of the fitted maximal effect
Outline: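 Luminescence read-out (ONE-Glo, 30 min, room temperature) from double-stable HepG2-CYP2B6-hCAR cells exposed 24 h to 15-point compound series in presence of 0.75 uM PK11195 final.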

[15] = qHTS assay to identify small molecule antagonists of the estrogen related receptor signaling pathway with the pleiotropic PPARgamma coactivator (PGC) from Tox21 10K library - cell viability counter screen (AID 1224840; active means well fitted cell-killing curve with a large enough effect in the repeat runs, not every such curve was filed as active; further: nearly all actives have a fitted effect of over 40% in size)
Outline: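 PGC/ERR cells were seeded at 2,000 cells/well and left 6 hours at 37 C/5% CO2 before pin-tool addition of compounds in DMSO. After 17.5 hours at 37 C, CellTiter-Fluor was added and fluorescence read 30 minutes later.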

[16] = target: Retinoic acid receptor RXR-alpha (Homo sapiens) (UniProt P19793); experiment: qHTS assay to identify small molecule agonists of the RXR signaling pathway (AID 1159527; calls by dose curve; further: nearly all actives have a fitted effect of over 35% in size)
Outline: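 Agonist mode; 9-cis retinoic acid positive control. HEK 293T UAS-bla reporter cells, 2% charcoal-stripped FBS, 16 hr compound exposure at 37 C/5% CO2. LiveBLAzer B/G FRET substrate 2 hr RT; ex 405, em 460/530 nm.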

[17] = qHTS assay to identify small molecule antagonists of the estrogen related receptor signaling pathway with the pleiotropic PPARgamma coactivator (PGC) from Tox21 10K library (AID 1224841; call rule not given here; further: actives are mostly falling curves and most rising ones were filed inactive; nearly all actives have a fitted effect of over 50% in size; further: potency means the concentration at half of the fitted maximal effect)
Outline: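 PGC/ERR reporter cells were seeded at 2,000 cells/well and held 6 hours at 37 C/5% CO2 before pin-tool addition of compounds in DMSO. After 18 hours at 37 C, One-Glo was added and luminescence read after 30 minutes at room temperature.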

[18] = qHTS assay to identify small molecule agonists of the estrogen related receptor signaling pathway with the pleiotropic PPARgamma coactivator (PGC) from Tox21 10K library (AID 1224842); further: nearly all actives have a fitted effect of over 15% in size
Outline: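 PGC/ERR reporter cells (NTP line) were seeded 2,000 per well, rested 6 h at 37 C/5% CO2, then pin-dosed with compounds in DMSO for 18 h at 37 C; luciferase read by One-Glo luminescence after 30 min at room temperature.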

[19] = qHTS assay to identify small molecule antagonists of the estrogen related receptor (ERR) signaling pathway (AID 1224819;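 further: luminescence from an ERR-driven luciferase reporter measured with One-Glo reagent; series mostly up to about 46 µM; nearly all actives have a fitted effect of over 50% in size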)
Outline: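 ERR reporter cells were plated at 2,000 cells/well and left 6 h at 37 C/5% CO2 before pin-tool transfer of compounds in DMSO. After 18 h at 37 C, One-Glo was added and luminescence was read 30 min later at room temperature.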

[20] = system: estrogen-related receptor alpha (ERRalpha) with PGC-1alpha coactivator, human; experiment: qHTS assay to identify small molecule antagonists of the estrogen related receptor signaling pathway with the pleiotropic PPARgamma coactivator (PGC) (AID 1224821; calls by dose curve)
Outline: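 Luminescent read-out (One-Glo, 30 min at room temperature) following 18 h treatment of PGC/ERR cells at 37 C with compounds delivered in DMSO. Cells had settled 6 h at 37 C/5% CO2 before dosing.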

Measured: Potency

Luciferin 4-monooxygenase (Photinus pyralis), sequence (P08659 whole entry, looked up): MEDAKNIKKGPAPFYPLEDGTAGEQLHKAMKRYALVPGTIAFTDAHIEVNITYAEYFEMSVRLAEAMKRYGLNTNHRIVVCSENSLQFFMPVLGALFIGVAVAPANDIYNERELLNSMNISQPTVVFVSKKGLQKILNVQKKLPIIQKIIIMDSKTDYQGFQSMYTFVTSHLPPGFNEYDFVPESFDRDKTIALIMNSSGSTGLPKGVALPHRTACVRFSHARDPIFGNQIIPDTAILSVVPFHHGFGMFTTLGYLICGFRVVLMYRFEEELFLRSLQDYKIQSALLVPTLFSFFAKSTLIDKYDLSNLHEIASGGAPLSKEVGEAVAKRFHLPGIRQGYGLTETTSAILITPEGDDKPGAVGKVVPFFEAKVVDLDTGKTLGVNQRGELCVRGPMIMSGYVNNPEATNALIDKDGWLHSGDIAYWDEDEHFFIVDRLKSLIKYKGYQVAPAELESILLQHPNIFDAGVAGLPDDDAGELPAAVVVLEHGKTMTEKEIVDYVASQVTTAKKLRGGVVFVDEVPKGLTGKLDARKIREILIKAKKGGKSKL
Nuclear receptor subfamily 1 group I member 3 (Homo sapiens), sequence (Q14994 whole entry, looked up): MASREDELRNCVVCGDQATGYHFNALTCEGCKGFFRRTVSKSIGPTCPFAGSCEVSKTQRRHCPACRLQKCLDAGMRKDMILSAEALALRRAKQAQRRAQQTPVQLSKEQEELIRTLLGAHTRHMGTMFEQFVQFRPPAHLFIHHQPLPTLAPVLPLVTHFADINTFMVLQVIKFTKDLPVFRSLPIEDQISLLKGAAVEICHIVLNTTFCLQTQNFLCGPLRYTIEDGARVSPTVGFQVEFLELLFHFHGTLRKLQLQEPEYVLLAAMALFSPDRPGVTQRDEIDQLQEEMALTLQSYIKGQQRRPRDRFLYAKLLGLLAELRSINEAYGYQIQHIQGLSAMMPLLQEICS
Retinoic acid receptor RXR-alpha (Homo sapiens), sequence (P19793 whole entry, looked up): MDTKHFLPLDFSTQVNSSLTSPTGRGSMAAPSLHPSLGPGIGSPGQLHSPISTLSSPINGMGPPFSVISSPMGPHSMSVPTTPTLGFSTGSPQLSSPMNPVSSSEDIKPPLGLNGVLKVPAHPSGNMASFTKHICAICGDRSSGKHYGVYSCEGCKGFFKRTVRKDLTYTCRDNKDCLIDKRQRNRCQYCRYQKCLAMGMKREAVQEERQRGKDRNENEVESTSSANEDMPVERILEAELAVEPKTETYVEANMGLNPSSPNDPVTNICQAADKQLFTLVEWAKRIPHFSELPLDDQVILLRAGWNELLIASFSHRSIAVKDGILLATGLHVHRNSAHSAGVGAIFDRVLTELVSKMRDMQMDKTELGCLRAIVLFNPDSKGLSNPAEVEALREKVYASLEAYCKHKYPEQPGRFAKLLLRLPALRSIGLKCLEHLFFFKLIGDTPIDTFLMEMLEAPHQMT

CC(O)(CS(=O)(=O)c1ccc(F)cc1)C(=O)Nc1ccc(C#N)c(C(F)(F)F)c1 (stereo unspecified)
active: [1] 22.7 µM
not listed: [16] | [17] | [18] | [19] | [20]
inactive: all other assays above

C=CC(=O)OCC(C)O (stereo unspecified)
not listed: [2] | [5] | [6] | [7] | [8] | [11] | [19] | [20]
inactive: all other assays above

CC1(C)[C@H](C=C(Cl)Cl)[C@@H]1C(=O)O[C@@H](C#N)c1cccc(Oc2ccccc2)c1
inactive: [16] | [2] | [3] | [4] | [10] | [11] | [12] | [13] | [15]

CC(C)O.CC(C)O.OCCN(CCO)CCO.OCCN(CCO)CCO.[Ti]
inactive: [16] | [1] | [3] | [4] | [10] | [12] | [13] | [15]

Cc1ccccc1CCl
inactive: [16] | [1] | [3] | [4] | [9] | [10] | [12] | [13] | [15] | [17] | [18]

CCCCCC[N+](=O)[O-]
inactive: [16] | [1] | [9] | [12] | [13] | [15]

CCCCOC(=O)c1ccccc1C(=O)OCc1ccccc1
not listed: [9] | [10] | [14] | [16] | [18]
inactive: all other assays above

CCOP(=O)(OCC)Oc1ccc([N+](=O)[O-])cc1
inactive: [16] | [1] | [3] | [4] | [9] | [11] | [12] | [13] | [15] | [18]
active: [17] 19.6 µM and 5.45 µM

C=CC(=O)OCCCCO
inactive: [16] | [1] | [9] | [10] | [11] | [12] | [13] | [14] | [15] | [17]

N#CCc1ccccc1
inactive: [16] | [1] | [3] | [4] | [9] | [12] | [13] | [14] | [15]

COc1cc(Cl)c(OC)cc1Cl
inactive: [16] | [2] | [3] | [4] | [9] | [10] | [11] | [12] | [15] | [17] | [18]

CCC(Br)(CC)C(=O)NC(N)=O
inactive: [16] | [1] | [3] | [9] | [10] | [11] | [12] | [13] | [14] | [15]

C=CCC1([C@H](C)CCC)C(=O)NC(=O)NC1=O
inactive: [16] | [1] | [3] | [9] | [10] | [11] | [12] | [13] | [14] | [15]

CCBr
inactive: [16] | [1] | [3] | [4] | [10] | [11] | [12] | [13] | [14] | [15] | [17]

CC(c1ccc(O)cc1)(c1ccc(O)cc1)c1ccc(O)cc1
active: [3] 61.1 µM | [13] 9.69 µM | [17] 54.5 µM
inactive: [16] | [2] | [4] | [11] | [12] | [14] | [18]

Cl/C=C\Cl
inactive: [16] | [1] | [3] | [4] | [9] | [10] | [11] | [12] | [15]

CC(Cl)Cl
not listed: [2] | [5] | [6] | [7] | [8] | [18] | [19] | [20]
inactive: all other assays above

O=C(O)c1ccccc1C(=O)Nc1cccc2ccccc12
active: [14] 30.6 µM
inactive: [16] | [1] | [3] | [4] | [12] | [13] | [15]

CC(=O)[C@H]1CC[C@H]2[C@@H]3CC[C@H]4C[C@](C)(O)CC[C@]4(C)[C@H]3CC[C@]12C
not listed: [2] | [3] | [4] | [9]
inactive: all other assays above

O=S(=O)(Cl)c1ccccc1
inactive: [16] | [1] | [3] | [4] | [9] | [10] | [11] | [12] | [13] | [14] | [15]

CCCCN(N=O)C(=N)N[N+](=O)[O-]
inactive: [16] | [2] | [4] | [9] | [10] | [11] | [12] | [15]
active: [13] 31.3 µM

O=C(CBr)OCc1ccccc1
inactive: [16] | [1] | [3] | [4] | [10] | [11] | [12] | [13] | [14] | [15]

Clc1cccc2ccccc12
inactive: [16] | [1] | [10] | [12] | [13] | [14] | [15]

O=[N+]([O-])c1cc(C(F)(F)F)cc([N+](=O)[O-])c1Cl
active: [9] 34.5 µM
inactive: [16] | [2] | [3] | [4] | [10] | [11] | [13] | [14] | [17]

O=C(O)C(F)(F)C(F)(F)C(F)(F)C(F)(F)C(F)(F)C(F)(F)C(F)(F)C(F)(F)C(F)(F)F
inactive: [16] | [2] | [4] | [9] | [10] | [11] | [12] | [13] | [14] | [15] | [17]
